The nature of assay [1]: qHTS RealTime-Glo MT Cell Viability Assay in HepG2 cells - 40 hour (AID 1224870). Note: nearly all actives have a fitted effect of over 50% in size. In outline:
(§1)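 HepG2 cells mixed with RealTime-Glo MT reagents (NanoLuc plus cell-permeant prosubstrate) were seeded at 600 cells/well, incubated 5 h at 37 C/5% CO2, then pinned with compounds in DMSO; nonlytic luminescence tracked viability during 40 h treatment.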
(Quantitative high-throughput screening tests each substance at several concentrations.)

Assay [2] is described as follows: A CellTox Green Cytotoxicity Assay to monitor cytotoxicity in HEK293 cells - 40 hour (AID 1224871). Note: nearly all actives have a fitted effect of over 45% in size. A digest of the protocol:
(§2)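 Cytotoxicity was tracked continuously in HEK293 cells by a DNA-binding dye excluded from viable cells. Compounds were transferred in DMSO 5 h after seeding; fluorescence was recorded at intervals up to 40 h.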

A short description of assay [3]: qHTS RealTime-Glo MT Cell Viability Assay in HEK293 cells - 16 hour (AID 1224872). Note: top concentration of the series differs between compounds; nearly all actives have a fitted effect of over 50% in size. In outline: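 Reads taken at 0, 8, 16, 24, 32 and 40 h from the same wells. HEK293 cells (600/well) carried RealTime-Glo reagents from seeding, with compound added after a 5 h settle at 37 C.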
Assay [4] can be described thus: qHTS RealTime-Glo MT Cell Viability Assay in HepG2 cells - 8 hour (AID 1224873). Note: nearly all actives have a fitted effect of over 55% in size. In outline:
as §1

The nature of assay [5]: qHTS RealTime-Glo MT Cell Viability Assay in HEK293 cells - 40 hour (AID 1224874). Note: nearly all actives have a fitted effect of over 50% in size. To be noted: RealTime-Glo luminescence; max response: active compounds read low. A digest of the protocol: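 Nonlytic bioluminescent viability monitoring. HEK293 at 600 cells/well with reagent; 5 h settle; compound transfer by pintool; plates held at 37 C and read at set time points.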
Assay [6] in a line: A CellTox Green Cytotoxicity Assay to monitor cytotoxicity in HEK293 cells - 24 hour (AID 1224875). Note: series mostly up to about 77 µM; nearly all actives have a fitted effect of over 45% in size. In outline:
as §2

The nature of assay [7]: A CellTox Green Cytotoxicity Assay to monitor cytotoxicity in HepG2 cells - 16 hour (AID 1224876). Note: nearly all actives have a fitted effect of over 45% in size. Note: potency is the fitted concentration of half-maximal effect. In outline:
(§3)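 Real-time, homogeneous cytotoxicity readout: dead-cell DNA staining by CellTox Green in HepG2 monolayers, fluorescence measured at timed intervals up to 40 h of continuous compound exposure.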

A short description of assay [8]: qHTS RealTime-Glo MT Cell Viability Assay in HepG2 cells - 32 hour (AID 1224877). Note: nearly all actives have a fitted effect of over 55% in size. A digest of the protocol:
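HepG2 suspension premixed with RealTime-Glo reagents is plated at 600 cells per well and left 5 h at 37 C/5% CO2. Compounds in DMSO then go in, and bioluminescence reflecting viable cell number is recorded over 40 h.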

A short description of assay [9]: A CellTox Green Cytotoxicity Assay to monitor cytotoxicity in HepG2 cells - 24 hour (AID 1224878). Note: nearly all actives have a fitted effect of over 45% in size. In outline:
as §3

Assay [10] is described as follows: A CellTox Green Cytotoxicity Assay to monitor cytotoxicity in HepG2 cells - 40 hour (AID 1224879). Note: nearly all actives have a fitted effect of over 40% in size. In outline: as §3

Results filed as inconclusive are left out. Values without a mark were called inactive. The source made the active and inactive calls. Calls come from the whole dose curve; as a rule, active = well fitted curve in the direction sought with a large enough effect in the repeat runs; inconclusive = weak or mixed curves; inactive = no such curve, though single readings can be large; an effect the other way counts as inactive or inconclusive.
% is set by controls: 0 for no effect and ±100 for the full control effect.

For the compound `O=C(O)c1ccc(O)cc1O`, the Potency entry in assay [1], in [2], in [3], in [4], in [6] and in [7] was “inactive” throughout. The Potency result in [8], in assay [9] and in [10] was “inactive” each time. For the same compound, the max response in assay [5] is -2.47%.

Regarding `CCC(CO)(CO)CO`, the Potency result in assay [1], in assay [2], in assay [3], in [4], in assay [6] and in assay [7] was “inactive” in each case. Also, the Potency entry in assay [8], in [9] and in [10] was “inactive” each time. Besides, the max response in assay [5] was 5.95%.

Consider `CC(C)COC(=O)COc1cc(Cl)c(Cl)cc1Cl`, for which the Potency entry in assay [1], in assay [2], in assay [3], in assay [4], in [6] and in assay [7] was “inactive” throughout. The Potency result in [8], in assay [9] and in assay [10] was “inactive” each time. Moreover, the max response in assay [5] is -15.9%.

As to `Cc1ccc(Nc2c(F)cccc2Cl)c(CC(=O)O)c1`, the Potency result in assay [1], in assay [2], in assay [3], in assay [4], in assay [6] and in assay [7] was “inactive” each time. The Potency entry in assay [8], in [9] and in assay [10] was “inactive” throughout. In addition, the max response in [5] is 5.05%.

Take `CCCCC[C@H](O)/C=C/[C@H]1[C@H](O)CC(=O)[C@@H]1C/C=C\CCCC(=O)O`: the Potency entry in [1], in assay [2], in assay [3], in [4], in [6] and in assay [7] was “inactive” each time. Moreover, the Potency entry in assay [8], in assay [9] and in assay [10] was “inactive” throughout. Also, the max response in [5] was 19.7%.

`O=C(O)c1cc(Cl)cc(Cl)c1O`: the Potency result in [1], in assay [2], in assay [3], in assay [4], in assay [6] and in assay [7] was “inactive” throughout. Moreover, the Potency entry in [8], in assay [9] and in assay [10] was “inactive” in each case. Moreover, the max response in [5] was -0.228%.

On to `CCCOC(=O)c1c(Cl)c(Cl)c(Cl)c(Cl)c1C(=O)OCCC`, for which the Potency entry in assay [1], in assay [2], in [3], in [4], in assay [6] and in [7] was “inactive” in each case. In addition, the Potency entry in [8], in [9] and in [10] was “inactive” throughout. Also, the max response in assay [5] is 3.32%.

As to `Cc1ccccc1S(N)(=O)=O`, the Potency entry in assay [1], in assay [2], in assay [3], in assay [4], in assay [6] and in assay [7] was “inactive” in each case. Moreover, the Potency result in [8], in [9] and in [10] was “inactive” each time. Moreover, the max response in assay [5] is 8.27%.

Consider `CCC1CCC(CCC(=O)O)C1` (stereo unspecified), for which the Potency result in assay [1], in [2], in assay [3], in assay [4], in assay [6] and in assay [7] was “inactive” throughout. Also, the Potency entry in assay [8], in assay [9] and in assay [10] was “inactive” throughout. Besides, the max response in assay [5] was -15.6%.

For the compound `CSSc1ccoc1C`, the Potency entry in assay [1], in assay [2], in assay [3], in assay [4], in assay [6] and in assay [7] was “inactive” each time. The Potency result in assay [8], in [9] and in [10] was “inactive” in each case. For the same compound, the max response in assay [5] is 0.757%.

In the case of `CC(C)N=C=NC(C)C`, the Potency result in assay [1], in assay [2], in [3], in [4], in [6] and in assay [7] was “inactive” throughout. Also, the Potency result in assay [8], in assay [9] and in assay [10] was “inactive” each time. In addition, in assay [5], the max response is 3.08%.

As to `Cc1cc(CCC(=O)OCCOCCOCCOC(=O)CCc2cc(C)c(O)c(C(C)(C)C)c2)cc(C(C)(C)C)c1O`, the Potency entry in [1], in [2], in assay [3], in assay [4], in [6] and in assay [7] was “inactive” each time. Also, the Potency result in [8] was “inactive”. Besides, the max response in assay [5] is 6.66%.

As for `CCCCCC`, the Potency entry in [1], in assay [2], in assay [3], in assay [4], in [6] and in assay [7] was “inactive” each time. Besides, the Potency result in assay [8], in assay [9] and in assay [10] was “inactive” in each case. Further, in assay [5], the max response is 0.47%.

For the compound `CC1=CC[C@@H]2C[C@H]1C2(C)C`, the activity change, negative = cytotoxic in assay [1] was 1.07% [at 15.8 µM]; in assay [8], 2.7% [at 15.8 µM]. Moreover, the cytotoxicity increase is 2.52% [at 15.8 µM] in [2], -4.53% [at 15.8 µM] in assay [7] and -3.58% [at 15.8 µM] in [10]. Further, in assay [3], the activity change, negative = cytotoxicity was 8.54% [at 15.8 µM]. In [4], the viability change, negative = cytotoxic is 0.867% [at 15.8 µM]. Further, the max response in assay [5] is 1.39%. The activity change in assay [6] was 2.23% [at 15.8 µM, active compounds read high]. Besides, the cytotoxicity in assay [9] was -4.03% [at 15.8 µM].

In the case of `CCOC(=O)C(C)O` (stereo unspecified), the Potency result in assay [1], in [2], in assay [3], in assay [4], in [6] and in assay [7] was “inactive” in each case. For the same compound, the Potency entry in [8], in assay [9] and in assay [10] was “inactive” in each case. Also, in assay [5], the max response was 15.3%.

With `CCN(Cc1cccc(S(=O)(=O)O)c1)c1ccc(C(=C2C=CC(=[N+](CC)Cc3cccc(S(=O)(=O)O)c3)C=C2)c2ccccc2S(=O)(=O)[O-])cc1`, the Potency result in assay [1], in assay [2], in assay [3], in assay [4], in assay [6] and in assay [7] was “inactive” in each case. In addition, the Potency result in assay [8], in assay [9] and in assay [10] was “inactive” in each case. For the same compound, the max response in assay [5] is -0.266%.

As to `FC(F)(F)C(F)(F)C(F)(F)C(F)(F)CCI`, the Potency result in assay [1], in assay [2], in assay [3], in assay [4], in assay [6] and in assay [7] was “inactive” in each case. The Potency entry in assay [8], in [9] and in [10] was “inactive” in each case. The max response in [5] was -4.67%.

With `CC(=O)OCC1=C(C(=O)O)N2C(=O)[C@@H](NC(=O)CSc3ccncc3)[C@H]2SC1`, the Potency result in assay [1], in assay [2], in assay [3], in assay [4], in assay [6] and in assay [7] was “inactive” throughout. In addition, the Potency result in assay [8], in assay [9] and in assay [10] was “inactive” each time. The max response in assay [5] is 5.21%.

As for `Oc1cccc2[nH]ccc12`, the Potency result in assay [1], in assay [2], in [3], in assay [4], in [6] and in assay [7] was “inactive” in each case. Moreover, the Potency entry in assay [8], in [9] and in [10] was “inactive” in each case. Moreover, in assay [5], the max response was 12.2%.

In the case of `O=NN(CCCl)C(=O)NCCCl`, the Potency entry in assay [1], in [2], in assay [3], in [4], in assay [6] and in [8] was “inactive” in each case. Further, the max response in [5] was 8.5%. Moreover, the Potency in assay [7] was 4.77 µM (active).

Turning to `CCCCCCCCCCCCCOC(=O)CCSCCC(=O)OCCCCCCCCCCCCC`, the activity change, negative = cytotoxic in assay [1] was 6.27% [at 15.8 µM]; in assay [8] it was 0.647% [at 15.8 µM]. Also, the cytotoxicity increase is 7.8% [at 15.8 µM] in [2], -0.0072% [at 15.8 µM] in assay [7] and -4.11% [at 15.8 µM] in assay [10]. For the same compound, the activity change, negative = cytotoxicity in assay [3] was -1.74% [at 15.8 µM]. The viability change, negative = cytotoxic in assay [4] was -12% [at 15.8 µM]. Also, the max response in assay [5] was -0.06%. In addition, in assay [6], the activity change is 16% [at 15.8 µM, active compounds read high]. The cytotoxicity in [9] is -0.358% [at 15.8 µM].

Take `C/C(C=O)=C\c1ccccc1`: the Potency result in assay [1], in [2], in [3], in assay [4], in assay [6] and in assay [7] was “inactive” throughout. The Potency result in assay [8], in [9] and in [10] was “inactive” in each case. For the same compound, the max response in assay [5] was 0.492%.

(Values after PubChem BioAssay (Tox21).)
